From PubChem BioAssay AID1159580 (chemical genetic matrix, 2015)
Out of some 5,500 compounds screened, about 2,000 (36%) were called active. Inconclusive results (about 18%) are left out. No stated cut-off is given here; in the data, active means normalized growth mostly below about 0.91 (no sharp cut-off); inconclusive means no clear call, values can overlap the other calls; inactive means mostly above about 0.92. This is one part of the list.

Experiment: chemical genetic growth profiling, strain panel (AID 1159580);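 further: tested at 20 µM; growth read once vehicle control cultures reached saturation at 30 °C; 1 = growth at the plate median or of vehicle wells; lower values mean less growth of the strain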
Settings: S. cerevisiae deletion strains, growth OD

Measured: normalized growth

CO/N=C(\C(=O)NC1C(=O)N2C(C(=O)OC(C)OC(C)=O)=C(COC(N)=O)CSC12)c1ccco1 (stereo not given)
inactive: locus YAL021C, strain ccr4, active compounds read low 0.994 | locus YAL026C, strain drs2, active compounds read low 0.996 | locus YAL030W, strain snc1, active compounds read low 0.998 | locus YBL061C, strain skt5, active compounds read low 0.992 | locus YBR009C, strain hhf1, active compounds read low 0.994 | locus YBR023C, strain chs3, active compounds read low 0.988 | locus YBR171W, strain sec66, active compounds read low 0.983 | locus YBR231C, strain swc5, active compounds read low 1 | locus YBR279W, strain paf1, active compounds read low 0.991 | locus YCL011C, strain gbp2, active compounds read low 0.997 | locus YCL016C, strain dcc1, active compounds read low 0.985 | locus YCL061C, strain MRC1, active compounds read low 0.99 | locus YCL069W, strain vba3, active compounds read low 0.989 | locus YCR088W, strain abp1, active compounds read low 0.994 | locus YDL005C, strain med2, active compounds read low 0.985 | locus YDL040C, strain nat1, active compounds read low 0.995 | locus YDR001C, strain nth1, active compounds read low 1 | locus YDR069C, strain doa4, active compounds read low 0.994 | locus YDR137W, strain rgp1, active compounds read low 0.996 | locus YDR159W, strain sac3, active compounds read low 0.996 | locus YDR195W, strain ref2 0.985 | locus YDR297W, strain sur2, active compounds read low 1 | locus YDR334W, strain swr1, active compounds read low 1 | locus YDR335W, strain msn5, active compounds read low 0.996 | locus YDR392W, strain spt3, active compounds read low 0.993 | locus YEL003W, strain gim4, active compounds read low 0.998 | locus YEL037C, strain rad23, active compounds read low 0.997 | locus YEL061C, strain CIN8 (second series), active compounds read low 0.999 | locus YER015W, strain faa2, active compounds read low 1 | locus YER016W, strain bim1, active compounds read low 0.99 | locus YER111C, strain swi4, active compounds read low 0.986 | locus YER155C, strain BEM2 (second series), active compounds read low 0.991 | locus YFR010W, strain ubp6, active compounds read low 0.998 | locus YGL167C, strain pmr1, active compounds read low 0.989 | locus YGL173C, strain kem1, active compounds read low 0.985 | locus YGL227W, strain vid30, active compounds read low 0.981 | locus YGL240W, strain doc1, active compounds read low 1.01 | locus YGL253W, strain hxk2, active compounds read low 1 | locus YHR013C, strain ard1, active compounds read low 0.998 | locus YHR027C, strain rpn1, active compounds read low 0.994 | locus YHR030C, strain SLT2, active compounds read low 1.03 | locus YHR079C, strain IRE1, active compounds read low 1.05 | locus YHR142W, strain chs7, active compounds read low 0.99 | locus YJL092W, strain hpr5, active compounds read low 0.993 | locus YJL095W, strain BCK1 (second series), active compounds read low 0.997 | locus YJL095W, strain BCK1, active compounds read low 1.01 | locus YJL115W, strain asf1, active compounds read low 0.996 | locus YJL129C, strain trk1, active compounds read low 0.987 | locus YJL154C, strain vps35, active compounds read low 1.01 | locus YJL164C, strain tpk1, active compounds read low 0.996 | locus YJL166W, strain qcr8, active compounds read low 0.996 | locus YJL187C, strain SWE1, active compounds read low 1 | locus YJR066W, strain TOR1, active compounds read low 0.989 | locus YKL160W, strain elf1, active compounds read low 0.997 | locus YKR026C, strain gcn3, active compounds read low 0.983 | locus YKR091W, strain srl3, active compounds read low 0.998 | locus YLL001W, strain dnm1, active compounds read low 0.981 | locus YLL026W, active compounds read low 0.991 | locus YLL041C, strain sdh2, active compounds read low 0.993 | locus YLR027C, strain aat2, active compounds read low 0.992 | locus YLR113W, strain HOG1, active compounds read low 1 | locus YLR221C, strain rsa3, active compounds read low 0.995 | locus YLR258W, strain gsy2, active compounds read low 0.995 | locus YLR262C, strain YPT6 (second series), active compounds read low 0.985 | locus YLR320W, strain mms22, active compounds read low 0.986 | locus YLR342W, strain FKS1, active compounds read low 0.988 | locus YLR357W, strain rsc2, active compounds read low 1.02 | locus YLR370C, strain arc18, active compounds read low 0.987 | locus YLR384C, strain iki3, active compounds read low 1 | locus YML120C, strain ndi1, active compounds read low 0.996 | locus YMR058W, strain fet3, active compounds read low 0.996 | locus YMR125W, strain sto1, active compounds read low 0.985 | locus YMR129W, active compounds read low 0.995 | locus YMR205C, strain PFK2, active compounds read low 0.991 | locus YMR231W, strain pep5, active compounds read low 0.989 | locus YNL071W, strain lat1, active compounds read low 1 | locus YNL183C, strain NPR1, active compounds read low 0.99 | locus YNL209W, strain ssb2, active compounds read low 0.995 | locus YNL248C, strain rpa49, active compounds read low 0.987 | locus YNL322C, strain KRE1 (second series), active compounds read low 0.99 | locus YNR049C, strain mso1, active compounds read low 0.992 | locus YOR001W, strain rrp6, active compounds read low 0.999 | locus YOR070C, strain gyp1, active compounds read low 0.929 | locus YOR080W, strain dia2, active compounds read low 1 | locus YOR083W, strain WHI5, active compounds read low 0.996 | locus YOR106W, strain vam3, active compounds read low 0.988 | locus YOR231W, strain MKK1, active compounds read low 1.04 | locus YOR265W, strain rbl2, active compounds read low 0.991 | locus YOR270C, strain vph1, active compounds read low 1 | locus YOR290C, strain snf2, active compounds read low 1 | locus YPL051W, strain arl3, active compounds read low 0.999 | locus YPL078C, strain atp4, active compounds read low 0.995 | locus YPL106C, strain sse1, active compounds read low 0.981 | locus YPL240C, strain hsp82, active compounds read low 0.994 | locus YPL256C, strain CLN2, active compounds read low 1.07
